Results on 14 compounds are retold here after PubChem BioAssay.

The nature of experiment [1]: inhibitors of TNFa-induced NFkB p65 translocation, primary screen, imaging, HUVEC, MLSMR starter and 10KST1 sets (AID 438;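 active = inhibition above 20% together with a positive visual image hit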;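 also: compound added about 3h40 before a 20 min TNFalpha stimulation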;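 as to inhibition: signal is the nuclear over cytoplasmic p65 intensity ratio per well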). To be noted: HUVEC TNFa-induced p65 nuclear translocation; cell count: measured here: nuclei count (cytotoxicity indicator), at 2.08 µM; inhibition: at 2 µM, stronger effect = higher value, 0% TNFa-plus-vehicle, 100% no-TNFa wells.
Experiment [2] in a line: reduction of polyQ htt aggregates in cells – imaging, exon1htt(103Q)mCFP cells, high-content imaging, primary screen (AID 483;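 active = visual image review flags a hit and inhibition of aggregation exceeds 20%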;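 also: compound exposure lasted 3 days before fixation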;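 as to nuclei count: percent of the per-plate median nuclei count of sample wells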). To be noted: exon1htt(103Q)mCFP cell line, aggregate imaging, at 2 µM; inhibition of aggregation: stronger effect = higher value; nuclei count: measured here: cell count, toxicity.
Experiment [3] in a line: endothelial E-selectin expression blockers – imaging, HUVEC, immunofluorescence, MLSMR starter and 10KST1 sets, primary screen (AID 487;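 active = visually confirmed hit in the image check and inhibition above 20%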;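 as to inhibition: signal is fraction of cell area covered by stained E-selectin grains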;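 as to nuclei count: 100% = median nuclei count of all wells on the same plate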). To be noted: HUVEC TNFalpha-induced E-selectin immunofluorescence imaging, at 2 µM; inhibition: stronger effect = higher value; nuclei count: measured here: cell number, toxicity.
The target of experiment [4] is Voltage-gated potassium channel subunit beta-2 (Rattus norvegicus) (UniProt P62483). Nature of the experiment: inhibitors of rat Kvbeta2 reductase activity – biochemical, NADPH fluorescence, primary screen (AID 622;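 active = fluorescence slope higher than the sample average by over 3 SD, cut at about -0.22 in these data, passing the limit was not always enough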;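 also: slope of raw intensity against log time taken from 70 to 1610 s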). To be noted: recombinant KvBeta, 4-cyanobenzaldehyde reduction, at 10 µM, stronger effect = higher value.
Sequence of Voltage-gated potassium channel subunit beta-2 (Rattus norvegicus) (P62483 whole entry, looked up): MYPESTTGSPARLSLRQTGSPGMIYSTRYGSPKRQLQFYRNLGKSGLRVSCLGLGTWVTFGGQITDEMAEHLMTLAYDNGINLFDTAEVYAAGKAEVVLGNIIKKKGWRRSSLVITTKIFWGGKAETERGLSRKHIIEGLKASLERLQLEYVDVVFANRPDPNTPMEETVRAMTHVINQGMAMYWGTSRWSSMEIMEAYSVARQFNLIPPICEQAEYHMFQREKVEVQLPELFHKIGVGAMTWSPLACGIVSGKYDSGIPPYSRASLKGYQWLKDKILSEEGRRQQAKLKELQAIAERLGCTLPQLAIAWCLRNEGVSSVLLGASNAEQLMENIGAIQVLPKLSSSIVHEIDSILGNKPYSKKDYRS
Experiment [5] has the same target. Nature of the experiment: enhancers of rat Kvbeta2 NADPH turnover – biochemical, NADPH fluorescence, primary screen (AID 623;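 active = NADPH fluorescence slope more negative than the mean of all samples by about 3 SD, 99.7% confidence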;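 also: fluorescence intensity change per second fitted from 20 to 320 s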). Conditions: Recombinant KvBeta, NADPH fluorescence decrease slope, 10 min; at 10 µM; stronger effect = lower value.
The target of experiment [6] is Alpha-2C adrenergic receptor (Homo sapiens) (UniProt P18825). Briefly: compounds altering alpha2C-coupled GIRK flux – cell-based, HEK293 alpha2C/GIRK1/2, thallium flux, primary screen (AID 624;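 active = fluorescence slope after compound addition differing from the mean of all screened samples at 99.7% confidence, in either direction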;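 also: slope of fluorescence ratio to pre-addition baseline per second over 15 to 24 s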). Conditions: thallium flux BTC fluorescence, at 10 µM, actives lie on both sides.
Sequence of Alpha-2C adrenergic receptor (Homo sapiens) (P18825 whole entry, looked up): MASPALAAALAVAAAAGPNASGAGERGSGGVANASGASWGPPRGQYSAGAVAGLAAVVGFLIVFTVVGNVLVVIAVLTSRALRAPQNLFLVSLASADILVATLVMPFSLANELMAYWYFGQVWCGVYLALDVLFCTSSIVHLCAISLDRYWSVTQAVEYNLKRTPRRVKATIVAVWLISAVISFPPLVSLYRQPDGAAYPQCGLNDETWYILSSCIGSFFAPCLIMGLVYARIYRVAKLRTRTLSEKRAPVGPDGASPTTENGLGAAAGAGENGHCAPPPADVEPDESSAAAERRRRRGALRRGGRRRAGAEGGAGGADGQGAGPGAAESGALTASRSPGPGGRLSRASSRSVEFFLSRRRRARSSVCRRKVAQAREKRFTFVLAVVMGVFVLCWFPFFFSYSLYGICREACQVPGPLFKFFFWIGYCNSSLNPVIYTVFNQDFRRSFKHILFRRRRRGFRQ
Experiment [7] in a line: blockers of RIG-like receptor reporter activation – cell-based, Sendai virus stimulus, luciferase, 10K MLSCN set, TLR/RLR signaling modifier project, primary screen (AID 602276;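 active = inhibition at or above 50% at 10 µM; inactive = inhibition below 50%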;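 also: firefly luciferase from ISG56 promoter only with Renilla not read in this screen; 0% = Sendai virus plus DMSO and 100% = medium plus DMSO without virus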). Conditions: HEK293 RL24 IRF3 luciferase reporter, at 10 µM, stronger effect = higher value. For orientation: A reporter such as luciferase makes a cellular process visible.
Experiment [8] can be described thus: TLR3 IRF3 reporter activation blockers – cell-based, poly I:C stimulus, luciferase, 10K MLSCN set, primary screen (AID 602277). To be noted: HEK293-TLR3 RL24 IRF3 luciferase reporter, at 10 µM, stronger effect = higher value.

The structures appear in SMILES notation. Active and inactive are the calls of the source.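 The calls were made as follows, unless noted: active = inhibition of the reporter signal at or above 50%; inactive = inhibition below 50%.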

The inhibition is the relative decrease from the control value, in per cent. In the case of `CCOC(=O)/C(C#N)=C(/C)c1ccc(OC)cc1`, in experiment [1], the cell count worked out at 323. Besides, the inhibition in experiment [1] is -9.6% (inactive); in experiment [3], -50.1% (inactive); in experiment [7], 5.07% (inactive); in experiment [8] it was -13.7% (inactive). Besides, the inhibition of aggregation in experiment [2] was -28.9% (inactive). The nuclei count in experiment [2] and in experiment [3] was 120% throughout. Also, the fluorescence slope in experiment [4] was -0.515 (inactive). Besides, the NADPH fluorescence slope in experiment [5] is -4.3e-06 (inactive). Moreover, in experiment [6], the slope was 0.00405 (inactive).
On to `COc1ccc(C2C(C(=O)N3CCCC3)c3cc(OC)c(OC)cc3C(=O)N2C)cc1` (centres undefined), for which the cell count in experiment [1] was determined as 583. Besides, the inhibition is -21.8% (inactive) in experiment [1], -71.5% (inactive) in experiment [3], 3.19% (inactive) in experiment [7] and 12.2% (inactive) in experiment [8]. Further, in experiment [2], the inhibition of aggregation is 7.8% (inactive). Besides, the nuclei count in experiment [2] was determined as 111%; in experiment [3] it was 115%. The fluorescence slope in experiment [4] was -0.544 (inactive). In experiment [5], the NADPH fluorescence slope is -5.3e-05 (inactive). In addition, in experiment [6], the slope is 0.00513 (inactive).
With `CCOc1ccc(-c2nnc(N)s2)cc1`, the cell count in experiment [1] worked out at 432. The inhibition in experiment [1] is -3.8% (inactive); in experiment [3], -8.1% (inactive); in experiment [7], -27% (inactive); in experiment [8] it was -78.8% (inactive). Also, in experiment [2], the inhibition of aggregation was 29.9% (inactive). Moreover, the nuclei count in experiment [2] was 61.4%; in experiment [3], 90.5%. In addition, in experiment [4], the fluorescence slope is -0.493 (inactive). The NADPH fluorescence slope in experiment [5] was -0.000137 (inactive). Further, in experiment [6], the slope is 0.00563 (inactive).
For the compound `CCOC(=O)C1CCN(S(=O)(=O)c2cccc(-c3csc(C)n3)c2)CC1`, the cell count in experiment [1] turned out to be 234. Besides, the inhibition in experiment [1] was 4.4% (inactive); in experiment [3], 32.4% (inactive); in experiment [7], 14.1% (inactive); in experiment [8] it was 2.04% (inactive). In experiment [2], the inhibition of aggregation is 8.1% (inactive). In addition, the nuclei count in experiment [2] was found to be 97.1%; in experiment [3] it was 89%. Moreover, in experiment [4], the fluorescence slope is -0.433 (inactive). Also, the NADPH fluorescence slope in experiment [5] was -0.000124 (inactive). In addition, the slope in experiment [6] was 0.0037 (inactive).
As for `COc1ccc(C(=O)Nc2cccc(-c3nc4ncccc4o3)c2C)cc1OC`, the cell count in experiment [1] is 729. The inhibition in experiment [1] was -44.9% (inactive); in experiment [3], -22.4% (inactive); in experiment [7] it was -16.3% (inactive); in experiment [8] it was -34.5% (inactive). Also, in experiment [2], the inhibition of aggregation is -4.4% (inactive). Besides, the nuclei count was 96.1% in experiment [2] and 109% in experiment [3]. In experiment [4], the fluorescence slope is -0.562 (inactive). For the same compound, the NADPH fluorescence slope in experiment [5] is 1.4e-05 (inactive). Moreover, the slope in experiment [6] is 0.00564 (inactive).
As to `CCOC(=O)c1cc2c(=O)n3cccc(C)c3nc2n(CCOC)c1=NC(=O)c1ccncc1`, the cell count in experiment [1] came out at 397. Also, the inhibition was -0.2% (inactive) in experiment [1], -4.6% (inactive) in experiment [3], 16.8% (inactive) in experiment [7] and 12.5% (inactive) in experiment [8]. For the same compound, the inhibition of aggregation in experiment [2] is -15.8% (inactive). Besides, the nuclei count in experiment [2] worked out at 100%; in experiment [3], 96.5%. Besides, the fluorescence slope in experiment [4] is -0.346 (inactive). Besides, the NADPH fluorescence slope in experiment [5] is -4.3e-05 (inactive). Moreover, the slope in experiment [6] was 0.00713 (inactive).
Consider `COc1cccc(-n2c(SCC(=O)N3CCCC3)nc3c([nH]c4ccccc43)c2=O)c1`, for which, in experiment [1], the cell count turned out to be 493. Moreover, the inhibition in experiment [1] was -5.9% (inactive); in experiment [3], 5.4% (inactive); in experiment [7], -9.13% (inactive); in experiment [8] it was 55.5% (active). Further, in experiment [2], the inhibition of aggregation is 0.6% (inactive). For the same compound, the results for the nuclei count in experiment [2] and in experiment [3] were 75.6% and 91.8%, respectively. In addition, the fluorescence slope in experiment [4] was -0.544 (inactive). Further, in experiment [5], the NADPH fluorescence slope is -1.5e-05 (inactive). The slope in experiment [6] is 0.00652 (inactive).
Regarding `C=CCn1c(SCC(=O)NCC2CCCO2)nc2scc(-c3ccco3)c2c1=O` (centres undefined), the cell count in experiment [1] came out at 557. Also, the inhibition is -10.3% (inactive) in experiment [1], 28.1% (inactive) in experiment [3], 11.9% (inactive) in experiment [7] and 13.5% (inactive) in experiment [8]. Moreover, the inhibition of aggregation in experiment [2] was -29.4% (inactive). The nuclei count in experiment [2] amounted to 98.5%; in experiment [3], 98.7%. In addition, the fluorescence slope in experiment [4] is -0.459 (inactive). Further, the NADPH fluorescence slope in experiment [5] is -0.000271 (active). Moreover, the slope in experiment [6] is 0.00487 (inactive).
As to `CCN(CC)CCNC(=O)c1ccc(CS(=O)(=O)c2ccc(Br)cc2)o1`, in experiment [1], the cell count was found to be 655. Besides, the inhibition in experiment [1] was 11.2% (inactive); in experiment [3] it was 21.7% (inactive); in experiment [7], 7.79% (inactive); in experiment [8] it was 25.7% (inactive). In experiment [2], the inhibition of aggregation is -11.8% (inactive). Moreover, the nuclei count in experiment [2] worked out at 103%; in experiment [3], 117%. The fluorescence slope in experiment [4] was -0.611 (inactive). Further, the NADPH fluorescence slope in experiment [5] was -3.9e-05 (inactive). Besides, the slope in experiment [6] is 0.00568 (inactive).
Take `CN(CCCNC(=O)c1cn(C)c2ccc(S(=O)(=O)N(C)C)cc2c1=O)c1ccccc1`: the cell count in experiment [1] worked out at 596. For the same compound, the inhibition is -4.5% (inactive) in experiment [1], 39.4% (inactive) in experiment [3], 15.4% (inactive) in experiment [7] and 7.91% (inactive) in experiment [8]. In addition, the inhibition of aggregation in experiment [2] is -18.9% (inactive). For the same compound, the nuclei count amounted to 37.6% in experiment [2] and 94.2% in experiment [3]. Moreover, the fluorescence slope in experiment [4] was -0.582 (inactive). Also, in experiment [5], the NADPH fluorescence slope was -7.6e-06 (inactive). Also, in experiment [6], the slope is 0.00499 (inactive).
In the case of `Fc1cccc(NCc2cn3ccccc3n2)c1`, the cell count in experiment [1] turned out to be 664. The inhibition in experiment [1] is -8% (inactive); in experiment [3], -64.2% (inactive); in experiment [7], -1.05% (inactive); in experiment [8] it was -62.5% (inactive). For the same compound, the inhibition of aggregation in experiment [2] was -73.5% (inactive). In addition, the nuclei count came out at 91.8% in experiment [2] and 120% in experiment [3]. Also, the fluorescence slope in experiment [4] was -0.209 (inactive). For the same compound, the NADPH fluorescence slope in experiment [5] is -1.6e-05 (inactive). In experiment [6], the slope is 0.00555 (inactive).
Consider `CCOC(=O)C1=C(C)N(C)C(=O)NC1c1cccc(O)c1` (centres undefined), for which the cell count in experiment [1] amounted to 421. The inhibition is 6.4% (inactive) in experiment [1], -43.5% (inactive) in experiment [3], 9.66% (inactive) in experiment [7] and 17.5% (inactive) in experiment [8]. For the same compound, in experiment [2], the inhibition of aggregation was -6.7% (inactive). Also, the nuclei count in experiment [2] is 99.3%; in experiment [3], 124%. In experiment [4], the fluorescence slope is -0.259 (inactive). The NADPH fluorescence slope in experiment [5] was -1.3e-05 (inactive). Also, the slope in experiment [6] is 0.00604 (inactive).
With `COc1ccc(Cl)cc1S(=O)(=O)n1cnc2ccccc21`, the cell count in experiment [1] amounted to 725. Further, the inhibition was -4.8% (inactive) in experiment [1], -42.3% (inactive) in experiment [3], 19.3% (inactive) in experiment [7] and 31.3% (inactive) in experiment [8]. Besides, in experiment [2], the inhibition of aggregation is -5.8% (inactive). For the same compound, the figures for the nuclei count in experiment [2] and in experiment [3] were 92.3% and 104%, respectively. Also, the fluorescence slope in experiment [4] was -0.403 (inactive). Also, in experiment [5], the NADPH fluorescence slope is 9.7e-06 (inactive). Besides, the slope in experiment [6] was 0.00504 (inactive).
Consider `CC1(C)CC(=O)c2sc(NS(C)(=O)=O)nc2C1`, for which the cell count in experiment [1] is 638. In addition, the inhibition in experiment [1] was -10.5% (inactive); in experiment [3], -56.1% (inactive); in experiment [7], 18.2% (inactive); in experiment [8], 27.8% (inactive). Besides, in experiment [2], the inhibition of aggregation was -16.8% (inactive). Besides, the nuclei count was 104% in experiment [2] and 106% in experiment [3]. Also, the fluorescence slope in experiment [4] was -0.533 (inactive). Further, the NADPH fluorescence slope in experiment [5] is -4.4e-05 (inactive). In addition, the slope in experiment [6] was 0.00519 (inactive).
